The OligoGym collection

Biological target: BCL7A
Assay: pooled miR-30 sensor sort-seq; sequence = guide strand
Details: shRNA
Further: reference of the scale not given here.

| Sequence | sensor-assay potency score (higher = more potent) |
| --- | --- |
| TTAGAAAATGGAATCCAGCAGA | -0.0728 |
| TACTGCTGTACAACACACCAAA | -0.883 |
| TTGTTTTTGTCATCAACCTTGG | -0.192 |
| TAGTAGTTCTGTTCGCACCCAA | 0.392 |
| TTTAAGACAGAAACCTTTCGGC | 0.668 |
| TTTCTCTGAGCTGTTCATCGAA | -0.326 |
| TTGATATCATCTTTGGCCCGGC | -0.0024 |
| TATCGTTACATAGAGAAGTGGG | 0.305 |
| TTGTACAAACCATATCTACTGA | -0.0617 |
| ATAATGAACATTCCAAACCATG | -1.57 |
| TTCATCGAATGTTCCATCGAGG | -0.362 |
| TAGGGATGTGTCACCAACGGTC | -0.791 |
| TTGTGGAATGTGTAGCCGCAGC | -1.01 |
| AACATTTTGATTCTTCTCGAAG | -1.09 |
| TACAGCAGCAACACAAATGGAA | -0.286 |
| TTGAAATTCAGGAACATTTTGA | -0.466 |
| TTTTGCAGTCTTGTCATTCTGC | 0.59 |
| TTCAGGAACATTTTGATTCTTC | -0.0367 |
| TTCTCTGAGCTGTTCATCGAAT | -0.798 |
| TGAGCCACACTTCTCGTCCTTG | -0.721 |
